The text below walks through data of PubChem BioAssay (Tox21).

Each structure is given as a SMILES string. Inconclusive results are not listed. A call without a number means that no potency is given here. Unmarked numbers belong to inactive results. Calls of active or inactive are those of the source. Calls come from the whole dose curve; as a rule, active = well fitted cell-killing curve with a large enough effect in the repeat runs; inconclusive = weak or mixed curves, or effect the other way; inactive = no such curve, though single readings can be large or run the other way.
Potency is the fitted concentration of half-maximal effect.

This test can be described thus: qHTS assay to identify small molecule agonists of the farnesoid-X-receptor (FXR) signaling pathway - cell viability counter screen (AID 743218). Note: nearly all actives have a fitted effect of over 45% in size. The conditions noted are these: FXR-bla HEK293T viability, CellTiter-Glo luminescence, 16 h; series mostly up to 62.6 µM. The source says:
U.S. Tox21 Program National Center for Advancing Translational Sciences [NCATS] NIH Chemical Genomics Center [NCGC] U.S. Environmental Protection Agency [EPA] National Institutes of Environmental Health Sciences [NIEHS] National Toxicology Program [NTP] U.S. Food and Drug Administration [FDA] Tox21 Assay Overview: The farnesoid-X-receptor (FXR), a nuclear hormone receptor, is highly expressed in liver, intestine, kidney and adrenal cortex. Natural ligands of FXR are the bile acids (Cholic acid, Chenodeoxy cholic acid etc). FXR is an important regulator of diverse metabolic pathways, including the bile acid homeostasis, lipid and glucose metabolisms. FXR regulates the expression of target genes by binding either as a monomer or as a heterodimer with the retinoid X receptor (RXR). Numerous studies have reported that FXR exerts protective function during cholestasis, diabetes, liver regeneration, and cancer. To identify compounds that activate FXR signaling, GeneBLAzer FXR-UAS-bla HEK 293T cell line (Invitrogen, Carlsbad, CA) containing a beta-lactamase reporter gene under the control of a UAS response element was used to screen the Tox21 10K compound library. The cytotoxicity of the Tox21 compound library against the FXR-bla cell line was tested in parallel by measuring the cell viability using CellTiter-Glo assay in the same wells.
Tox21 Assay Protocol Summary: FXR-bla cells were dispensed at 5000 cells/5uL/well in 1536-well black wall/clear bottom plates using a Multidrop Combi (Thermo Fisher Scientific, Waltham, MA) dispenser. After the assay plates were incubated at 37 C and 5% CO2 for 5 h, 23 nL of compounds dissolved in DMSO, positive controls or DMSO only was transferred to the assay plate by a Pintool station (Kalypsys, San Diego, CA). The assay plates were incubated at 37C for 16 h. After 1 uL of LiveBLAzerTM B/G FRET substrate was added using a Bioraptr Flying Reagent Dispenser (FRD) workstation (Beckman Coulter, Indianapolis, IN), the plates were incubated at room temperature for 2 h, and fluorescence intensity was measured by an Envision plate reader (PerkinElmer, Shelton, CT). For cell viability readout that measures cytotoxicity, 4uL/well of CellTiter-Glo reagent was added into the assay plates using a Bioraptr FRD. After 30 min incubation at room temperature, the luminescence intensity in the plates was measured using a ViewLux plate reader (PerkinElmer).
(Quantitative high-throughput screening tests each substance at several concentrations.)
As to `C#Cc1cccc(Nc2ncnc3cc(OCCOC)c(OCCOC)cc23)c1`, the Potency entry is “inactive”.

Turning to `CCOc1ccc(N)c([N+](=O)[O-])c1`, the Potency entry was “inactive”.

Turning to `Cc1cc(C(=O)O)ccc1[N+](=O)[O-]`, the Potency result is “inactive”.

Turning to `C=CCOc1ccccc1OCC(O)CNC(C)C` (stereo not given), the Potency result was “inactive”.

For `CNCCCN1c2ccccc2CCc2ccccc21`, the Potency is 18.8 µM (active).

In the case of `OCCNCc1ccccc1`, the Potency entry is “inactive”.

On to `c1ccc(C(O[C@H]2CCCN(CCc3ccc4c(c3)OCO4)C2)c2ccccc2)cc1`, for which the Potency result is “inactive”.

Consider `Cc1nn(C)c(Oc2ccccc2)c1/C=N/OCc1ccc(C(=O)OC(C)(C)C)cc1`, for which the Potency entry is “inactive”.

As for `CC(C)(COC(=O)c1ccccc1)COC(=O)c1ccccc1`, the Potency entry is “inactive”.

As for `C/C(=C(\CCOP(=O)(O)O)SC(=O)c1ccccc1)N(C=O)Cc1cnc(C)nc1N`, the viability change, negative = cytotoxic is 3.54% [at 5.95 µM].

As for `O=C(O)c1ccc(S(=O)(=O)O)cc1C(=O)O`, the Potency entry is “inactive”.

Take `CC(CSC(=O)c1ccccc1)C(=O)N1C[C@@H](Sc2ccccc2)C[C@H]1C(=O)O` (stereo not given in full): the Potency entry is “inactive”.

Regarding `CCOC(=O)c1cccnc1`, the Potency entry is “inactive”.

Take `Cc1ccc(C(C)OC(=O)C2(C)CCC(C(=O)O)C2(C)C)cc1` (stereo not given): the Potency result was “inactive”.

On to `COc1cc(C(=O)OCCCN2CCCN(CCCOC(=O)c3cc(OC)c(OC)c(OC)c3)CC2)cc(OC)c1OC`, for which the Potency entry was “inactive”.

For the compound `Cc1oc2c(NC(=O)c3c(Cl)cccc3Cl)cccc2c1C(C)(C)O`, the Potency is 21.9 µM (active).

As to `Nc1cccc(S(=O)(=O)c2cccc(N)c2)c1`, the Potency entry was “inactive”.

`O[C@@H](COc1cccc2ncccc12)CN1CCN(C2c3ccccc3[C@@H]3[C@H](c4ccccc42)C3(F)F)CC1` (stereo not given in full): the Potency was 15 µM (active).

Turning to `CCCCCCCN`, the Potency entry is “inactive”.

Consider `O=C1c2ccccc2S(=O)(=O)N1CCCCN1CCN(c2ncccn2)CC1`, for which the Potency entry was “inactive”.

`CCC(C)(C)CC`: the Potency entry was “inactive”.

With `CCCCCCCC#N`, the Potency entry was “inactive”.

`COS(=O)(=O)C(F)(F)F`: the Potency result was “inactive”.

Take `O=C(O)C(S)C(S)C(=O)O` (stereo not given): the Potency entry was “inactive”.

Turning to `CC(=O)c1ccc2c(c1)N(CCCN1CCC(CCO)CC1)c1ccccc1S2`, the Potency was 29.8 µM (active).

On to `COC(C)(C)CCO`, for which the Potency entry was “inactive”.

Take `COc1cc2nc(Cl)nc(N)c2cc1OC`: the Potency entry is “inactive”.

Take `CC(=O)c1cccc([N+](=O)[O-])c1`: the Potency entry is “inactive”.

Turning to `C/C=C/C=C/CO`, the Potency result was “inactive”.

On to `OC(CN1CCC(Cc2ccc(F)cc2)CC1)c1ccc(Cl)cc1` (stereo not given), for which the Potency result is “inactive”.

As to `NCC(=O)CCC(=O)O`, the Potency result was “inactive”.

Take `COc1ccnc(CS(=O)c2nc3ccc(OC(F)F)cc3[nH]2)c1OC` (stereo not given): the Potency entry is “inactive”.

With `COC(=O)C1=C(C)NC(COC(N)=O)=C(C(=O)OC(C)C)C1c1cccc(Cl)c1Cl` (stereo not given), the Potency result was “inactive”.

Take `Nc1ccccc1S(=O)(=O)c1ccccc1`: the Potency entry was “inactive”.

Regarding `CCC(CC)Nc1ccc(C)c(C)c1`, the Potency result was “inactive”.

With `CN1Cc2cc(C(=O)N3CCC(C4CCNCC4)CC3)ccc2NC(CC(=O)O)C1=O` (stereo not given), the Potency entry was “inactive”.

`CCCCOC(=O)CCCCCCCC(=O)OCCCC`: the Potency result is “inactive”.

`Cc1ccc(N=Nc2c(O)c(C(=O)O)cc3ccccc23)c(S(=O)(=O)O)c1`: the Potency result was “inactive”.

As for `CC1CCC(=O)C1=O` (stereo not given), the Potency entry is “inactive”.

Take `O=C(NCC1CN(c2ccc(N3CCOCC3=O)cc2)C(=O)O1)c1ccc(Cl)s1` (stereo not given): the Potency result was “inactive”.
